Screens deposited in PubChem by National Center for Advancing Translational Sciences (NCATS).
This excerpt belongs to a sample that is enriched for hits.
USP2a block = blocks human ubiquitin-specific protease USP2a; O75604; USP2 core, Ub-CHOP2 coupled fluorogenic reporter, 485/531; Potency, µM (series often up to 38.3 µM), for inactives: at the top dose activity change, negative = inhibition, usual class: inhibitors; 330,000 compounds, 0.01% hits;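 also: plate controls were DMSO wells for no effect and full inhibition by NEM control for full effect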
Target sequence (O75604 whole entry, looked up): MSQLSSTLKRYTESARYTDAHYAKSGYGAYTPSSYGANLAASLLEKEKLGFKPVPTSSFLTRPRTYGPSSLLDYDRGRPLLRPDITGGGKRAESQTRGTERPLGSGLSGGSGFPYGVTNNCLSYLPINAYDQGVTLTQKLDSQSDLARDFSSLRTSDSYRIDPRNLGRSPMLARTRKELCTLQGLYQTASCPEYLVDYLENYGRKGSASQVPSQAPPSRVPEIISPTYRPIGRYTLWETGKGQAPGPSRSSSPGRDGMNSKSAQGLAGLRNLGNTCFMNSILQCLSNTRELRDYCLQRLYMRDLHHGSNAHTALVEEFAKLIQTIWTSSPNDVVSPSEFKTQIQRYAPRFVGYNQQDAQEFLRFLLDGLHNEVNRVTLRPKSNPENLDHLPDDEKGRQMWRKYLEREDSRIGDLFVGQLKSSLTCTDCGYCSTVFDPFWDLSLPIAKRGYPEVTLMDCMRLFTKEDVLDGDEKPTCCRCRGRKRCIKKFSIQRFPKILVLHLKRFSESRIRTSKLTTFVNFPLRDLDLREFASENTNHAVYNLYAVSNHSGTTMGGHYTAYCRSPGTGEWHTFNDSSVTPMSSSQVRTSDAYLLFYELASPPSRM
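USP2 core (10nM final) preincubated 30min RT with compound in 20mM Tris-HCl pH 8.0, 2mM CaCl2, 2mM beta-mercaptoethanol, 0.05% CHAPS; 25nM Ub-CHOP2 plus 25nM reporter substrate added, fluorescence (Ex485/Em531) read after 60min.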
a7 integrin act = integrin-mediated muscular dystrophy alleviation activation; alpha7betagal myoblasts, beta-gal FDG fluorescence, 48 h; Potency, µM (highest dose often 38.3 µM), inactives show at the top dose activation, actives largely listed as activators; 350,000 compounds, 0.064% hits; AID 624291;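 also: 100% = response of the positive control SU9516; nearly all actives have a fitted effect of over 60% in size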
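alpha7betagal+/- myoblasts (passage 13, 250/well) treated 48 h at 37C with compounds at 1:260 dilution of DMSO stock. Lysed, then beta-galactosidase activity read as FDG fluorescence (ex 480/em 540) after 30 min, with pre-read for autofluorescence.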
MmCpn inh = inhibitors of Methanococcus maripaludis chaperonin TRiC (MmCpn); purified Mm-Cpn ATPase, ADP Transcreener TR-FRET; Potency, µM (highest dose often 76.9 µM), for the others: top-dose activity, negative = inhibition, usual class: inhibitors; 330,000 compounds, 0.031% hits; AID 504842; also: % is scaled to controls: 0 for no effect and ±100 for the full control effect; nearly all actives have a fitted effect of over 80% in size
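Quantitative HTS used 25 nM Mm-CPN and 10 uM ATP in magnesium/KCl Tris buffer, pH 7.4, with 1 mM DTT. Hydrolysis ran 30 min at 37°C; ADP was read by HTRF.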
Eya2 phos inh = inhibitors of human Eya2 phosphatase activity | Potency, µM (top dose mostly 76.9 µM), for inactives: at the highest dose activity, negative = inhibition, hits mostly inhibitors | O00167 | recombinant Eya2, OMFP fluorescence dephosphorylation (OMFP is methylfluorescein phosphate) | 330,000 compounds, 0.006% hits; also: % is scaled to controls: 0 for no effect and ±100 for the full control effect
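Eya2 (0.2 uM) preincubated 10 min at ambient with compound, then OMFP substrate added at 50 uM; 10 min reaction in 50 mM HEPES pH 7.5, 50 mM NaCl, 5 uM MgCl2, 0.05% BSA, 1 mM DTT. Fluorescence read at Ex 485/Em 525 nm.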
ClpP mod = qHTS Assay for Activators of ClpP; purified B. subtilis ClpP, FRET peptide cleavage, 20 min; Potency, µM (highest dose often 57.5 µM), inactives show top-dose activity change, negative = active; 340,000 compounds, 1.9% hits; AID 651965, 2013; active = well fitted falling curve with a large enough effect; inconclusive = small, poorly fitted or top-dose-only effect; inactive = no such curve, though single readings can be large or run the other way; also: the source files actives as falling curves though it sought activators and does not explain the sign; nearly all actives have a fitted effect of over 65% in size
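Purified B. subtilis ClpP, 10 microg/mL final in Tris/HCl pH8 with KCl, BSA, glycerol and Tween-20, cleaved an Abz/nitrotyrosine-quenched decapeptide. Fluorescence (ex 320, em 430) was read at 0 and 20 min at room temperature. Delta was normalized to 5.8 microM ADEP and DMSO/no-enzyme controls.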
p53 reactivation = restores transcriptional activity of mutant p53. H1299 p53-A138V BP100-luciferase reporter, luminescence, 24 h. Potency, µM (titrated, usually from 92.2 µM), for inactives: at the top dose activity change, positive = activation, actives largely listed as activators. 320,000 compounds, 0.063% hits. AID 504706; also: % of control where 0% means no effect; nearly all actives have a fitted effect of over 45% in size
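p53-null H1299 cells stably carrying temperature-sensitive p53-A138V and a BP100-luciferase reporter were pinned with compounds (4-point, 1:5 series) and held 24 hrs at 37 deg C. Luminescence was read 10 min after detection reagent.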
Numbers without * were called inactive; ? = inconclusive; · = no result shown; [ ] = remark or other dose. Unless noted, calls follow the shape of the dose curve; as a rule, active = well fitted curve in the direction sought with a large enough effect; inconclusive = small, poorly fitted or top-dose-only effect, or another doubt; inactive = no such curve, though single readings can be large; an effect the other way counts as inactive or inconclusive. Potency is read from the fitted curve at half-maximal effect.

SMILES	USP2a block	a7 integrin act	MmCpn inh	Eya2 phos inh	ClpP mod	p53 reactivation
CCOC(=O)C1=C(C)NC(C)=C(C(=O)OCC)C1c1ccc(Br)o1	0.6%	?	1.5%	-8.9%	3.55µM*	-7.4%
Cc1ccc(S(=O)(=O)N(CC(=O)N/N=C/c2cccc(C)c2)c2cccc3cccnc23)cc1	·	-21.3%	·	·	25.1µM*	·
CN1CCC(N(C)CC(=O)Nc2cccc(Oc3ccccc3)c2)CC1	-0.3%	-23.8%	-19.3%	-12.2%	1.7%	1.5%
CCC1CCCCN1c1cc(C)nc2cc(-c3cccc(C)c3)nn12 (centres undefined)	-2.6%	-10.4%	0.8%	-0.1%	28.2µM*	6.4%
CC1CCCCC1NC(=O)CN1CCN(S(=O)(=O)c2ccc(Br)s2)CC1 (centres undefined)	-0.7%	17.5%	-4.5%	1.9%	14.1µM*	-5.1%
O=C(NCc1ccccc1Br)C1CCCN(C(=O)N2CCOc3ccccc32)C1 (centres undefined)	·	·	·	·	-3.3%	·
O=C(CNC(=O)C1CCCCC1)OCc1ccccc1	·	·	·	·	-0.3%	·
COc1ccc(Nc2nc(N3CCN(S(C)(=O)=O)CC3)nc3ccccc23)c(OC)c1	1.4%	8.6%	0.5%	10.9%	·	7.3%
CCc1ccccc1NS(=O)(=O)c1ccc2c(c1)CCCN2C(=O)C1CCC1	·	·	·	·	0.0%	·
O=C(C1COc2ccccc2O1)N1CCN(c2ccccc2)CC1 (centres undefined)	-2.6%	22.8%	2.0%	-7.4%	-2.5%	0.7%
C=C1NN(Cc2ccccc2)C(=O)N1c1ccc(OC)cc1	·	·	·	·	-1.7%	·
CCCCCCCCCCCCCC(=O)Nc1ccc(/C=C/c2ccnc3ccccc23)cc1	·	·	·	·	-3.5%	·
COC(=O)C1=C(C)N(C)C(C)=C(C(=O)OC)C1c1ccc(C(=O)OC)cc1	-2.7%	5.9%	2.2%	-3.9%	5.7%	-4.5%
CCOc1cc(S(=O)(=O)N2CCC(Cc3ccccc3)CC2)c(OCC)cc1-n1cnnn1	-1.3%	5.2%	-0.8%	1.0%	14.1µM*	1.1%
Cc1cccc(CNC(=O)Cn2c(-c3cccs3)cc3ccccc32)c1	·	·	·	·	14.1µM*	·
Cc1cc(C)c2oc(-c3cccc(NC(=O)COc4ccc(Cl)cc4C)c3C)nc2c1	·	·	·	·	-10.6%	·
CCOC(=O)C1CCN(c2ncnc3c2oc2ccccc23)CC1	1.2%	-34.3%	0.0%	-15.4%	-1.8%	?
O=C(O)c1cccc(N2CCCC2)c1	5.1%	23.2%	-1.8%	7.2%	28.2µM*	25.5%
COc1cc2[nH]c(=O)c(C(=O)NCCCN3CCCCC3)c(O)c2cc1OC	1.1%	-3.7%	-2.2%	-3.9%	3.55µM*	-3.3%
CCOc1cc2[nH]c(=O)n(Cc3ccccc3)c(=O)c2cc1OCC	-0.5%	-7.0%	?	-0.2%	12.6µM*	2.1%
COc1cc(N(C)C)ccc1/C=C1\C=Cc2ccccc21	·	·	·	·	-0.3%	·
COc1cccc(/C=N/NC(=O)CSCC(=O)Nc2ccccc2)c1O	-0.7%	13.9%	1.9%	0.4%	-4.5%	?
CCC(CO)Nc1ncnc2c1cnn2-c1ccc(C)cc1 (centres undefined)	·	·	·	·	28.2µM*	·
COCCOc1ccc(C(F)(F)F)cc1NC(=O)c1ccccc1F	-0.1%	13.6%	1.1%	10.4%	25.1µM*	6.5%
O=C(CSc1nc(-c2ccccc2)c(-c2ccccc2)[nH]1)N1CCN(S(=O)(=O)c2ccccc2)CC1	-1.1%	20.3%	0.2%	-1.2%	28.2µM*	-0.2%
O=C(Oc1csc(=S)n1C(=O)c1ccccc1)c1ccccc1	-1.9%	10.8%	-3.1%	-29.2%	8.91µM*	-3.0%
